# This is one part of a sample in which hits are shown more often than they occur.
# ST2 inh: IL1RL1 inhibition; inhibition, % for hits at 17 µM; actives 2.3% (n = 78,000); Q01638; AlphaLISA ST2-Fc/biotin-IL-33 interaction, 1 h; AID 1259354; in the data active = inhibition above about 30%
# Target sequence (Q01638 whole entry, looked up): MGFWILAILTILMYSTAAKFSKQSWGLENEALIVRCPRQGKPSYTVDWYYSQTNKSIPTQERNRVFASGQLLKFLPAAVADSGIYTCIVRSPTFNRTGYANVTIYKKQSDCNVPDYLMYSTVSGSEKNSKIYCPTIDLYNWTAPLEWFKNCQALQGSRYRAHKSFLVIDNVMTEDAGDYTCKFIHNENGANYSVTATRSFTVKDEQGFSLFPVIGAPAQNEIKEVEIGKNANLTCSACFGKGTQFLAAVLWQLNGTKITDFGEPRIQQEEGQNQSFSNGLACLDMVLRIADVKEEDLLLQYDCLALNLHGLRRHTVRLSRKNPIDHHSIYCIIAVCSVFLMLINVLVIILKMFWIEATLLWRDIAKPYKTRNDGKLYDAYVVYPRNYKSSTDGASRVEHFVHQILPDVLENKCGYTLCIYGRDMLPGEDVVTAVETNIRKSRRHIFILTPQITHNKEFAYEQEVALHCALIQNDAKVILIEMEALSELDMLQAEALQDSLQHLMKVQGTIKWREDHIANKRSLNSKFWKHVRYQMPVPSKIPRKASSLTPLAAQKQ
# Starred values were filed as active, the others as inactive; i = inactive.
SMILES,ST2 inh
CCc1nc(NC)nc(OC)n1,68%*
C=C(C)c1ccccc1NC(=O)CN1C(=O)c2ccccc2S1(=O)=O,i
Cc1nn(C)c(Cl)c1-c1c(-c2ccccc2)ncn1C1CC=CC1,i
CN1C(=O)CC(C(=O)Nc2ccccc2F)SC1=Nc1ccc(Br)cc1 (centres undefined),i
CC(C)CNC(=O)NCCc1nc2cccnc2n1Cc1ccccc1,i
Cc1ccn2c3c(nc2c1)CNC(=O)CC3c1ccc(Cn2cccn2)cc1 (centres undefined),i
COc1ccccc1N1CCN([C@H]2[C@@H]3OC[C@@H](O3)[C@@H](NCc3cnc4ccccc4c3)[C@@H]2O)CC1,30%*
CCOC(=O)c1c(-c2ccccc2)oc2ccc(OC)cc12,i
COc1ccc(C(=O)Nc2cccc(-c3nc4cc(C)ccc4o3)c2)cc1[N+](=O)[O-],i
CC1Cc2ccccc2N1S(=O)(=O)c1ccc2c(c1)CCC(=O)N2 (centres undefined),i
COc1ccc(/C=C2/SC(=O)N(CCC(=O)Nc3ccccc3Br)C2=O)cc1,i
CCOc1ccccc1/C=C(\C#N)c1nc(-c2ccc([N+](=O)[O-])cc2)cs1,i
CCc1cnc(-c2ccc(F)c(CO)c2)nc1,i
COc1ccc2c(c1)CC(C(=O)Nc1ccc(S(N)(=O)=O)cc1)CO2 (centres undefined),i
O=C(/C=C(/c1ccccc1)N1CCCCC1)c1ccc([N+](=O)[O-])cc1,38%*
O=C1/C(=C/C=C/c2ccco2)CC/C1=C\C=C\c1ccco1,96%*
COC(=O)c1sc2ccccc2c1NC(=O)c1ccccc1F,i
C[C@H]1[C@@H]2[C@@H](O)C([C@H](C)C(=O)N(C)CCC#N)CC[C@@]2(C)CC[C@@H]1NC(=O)c1cncnc1 (some centres undefined),i
Cc1[nH]c2ccccc2c1SCCNC(=O)c1ccco1,i
COc1ccc(NC(=O)CSc2c[nH]c3ccccc23)c(OC)c1,i
O=C(c1cccc(Cl)c1)C1CCCN(S(=O)(=O)c2ccsc2)C1 (centres undefined),i
Cc1ccc(S(=O)(=O)N=C2C=C(Nc3cccc(C)c3)C(=O)c3ccccc32)cc1,84%*
Cn1cc(CC(=O)N2CCN(c3ccc(F)cc3)CC2)c2ccccc21,i
Cc1noc(C)c1S(=O)(=O)Nc1ccc(Br)cc1,i
COc1cc(C=Nc2ccc(Nc3ccccc3)cc2)c([N+](=O)[O-])cc1OC,57%*
SMILES,ST2 inh
COc1cccc(N2CCC(N3CCCC(N4CCN(c5ccccc5C)CC4)C3)CC2)c1 (centres undefined),i
COCCN1C(=O)NC(Cc2ccc(F)cc2)(C2CCN(C(=O)c3sccc3Cl)CC2)C1=O (centres undefined),i
CNC(=O)c1ccc(-c2cc(NCCN(C)C)nc3[nH]ccc23)o1,i
CCN(CC)c1ccc(N)c(C)c1,53%*
COc1cc(OC)c(/C=C2/C(=O)Nc3ccccc32)c(OC)c1,i
COc1cccc(/C=c2\sc3nnc(-c4ccc(C)cc4)n3c2=O)c1,i
COc1ccccc1OCc1nc(C#N)c(NCc2cccnc2)o1,i
COc1ccc2c(C)c(C(=O)O)oc2c1,i
COc1ccccc1NS(=O)(=O)c1cc(C(=O)O)ccc1OC,i
O=[N+]([O-])c1cccc(-c2noc([C@@H]3C[C@@H](O)CN3Cc3ccc(Cl)cc3)n2)c1,i
O=C(NCc1ccc(F)cc1)c1cc(-c2ccc(Cl)cc2)on1,i
COc1cc(-c2cc(=O)c3ccccc3o2)ccc1O,i
O=c1cc(-c2ccc(O)cc2)oc2c([C@@H]3O[C@H](CO)[C@@H](O[C@@H]4O[C@H](CO)[C@@H](O)[C@H](O)[C@H]4O)[C@H](O)[C@H]3O)c(O)cc(O)c12,50%*
C[C@@H]1CC[C@@]2(C)C(CO)=CCC[C@@H]2[C@@]1(C)CC/C(=C/C(=O)O)CO,36%*
O=C(Nc1cccc(C(F)(F)F)c1)O[C@@H]1CO[C@H]2[C@@H]1OC[C@@H]2n1nnnc1-c1ccc2c(c1)OCCO2,i
c1csc(C2CCCN2c2nc3nonc3nc2N2CCSCC2)n1 (centres undefined),i
Clc1ccc(-c2cnccn2)cc1Cl,i
Cc1cc(C)cc(C(=O)N2CCN=C2SCc2ccccc2C)c1,i
CC(C)(C)C1CCc2onc(C(=O)Nc3cccc(Cl)c3)c2C1 (centres undefined),i
COc1ccccc1CN1CCCCCC1,i
N#CC1=C(N)Oc2n[nH]c(-c3ccncc3)c2C1c1ccc(F)cc1 (centres undefined),i
O=C(c1ccc([N+](=O)[O-])cc1)N(c1ccccn1)c1ccccn1,i
COc1ccc(N2CC(NC(=O)c3ccc(F)cc3)CC2=O)cc1 (centres undefined),i
CCOC(=O)c1ccc2[nH]cc(C(=O)c3ccc(C)cc3)c(=O)c2c1,i
CCC1C(=O)NCCN1Cc1cnc(S(=O)(=O)C2CCCCCC2)n1CCOC (centres undefined),i
SMILES,ST2 inh
CCOc1ccc(C2Nc3cccc4cccc(c34)N2)cc1,36%*
O=[N+]([O-])c1cccc(CN2CCCCCC2)c1,i
Cc1c(C(c2ccccc2)c2c(C)n(C)n(-c3ccccc3)c2=O)c(=O)n(-c2ccccc2)n1C,i
O[C@@H]1C[C@@H](c2nc(-c3ccccc3)no2)N(Cc2c[nH]c3ccccc23)C1,38%*
O=C(CN1C(=O)CCC1=O)Nc1nc(-c2ccc(Cl)cc2)cs1,i
CCOc1ccc(N=CNc2ccc(OCC)cc2)cc1,i
Cc1cccc(OCc2nnc(SCC(=O)Nc3ccc(C)c(C)c3)o2)c1,i
O=C(Nc1c2c(nn1-c1ccc(Cl)cc1)CSC2)c1cccc(Cl)c1,i
COc1ccccc1/C=C1\SC(N2CC(C)OC(C)C2)=NC1=O (centres undefined),i
CCOc1ccc(-c2csc(NC(=O)c3ccc(OC)c(OC)c3)n2)cc1,i
N#Cc1nc(COc2ccccc2Cl)oc1N1CCCC1,73%*
CC(C)CCNC(=O)CCC1=NS(=O)(=O)c2ccccc2N1,i
COCCNC(=S)N[C@H]1C[C@H]2C(=O)NC[C@@H](CCC(=O)N3CCOCC3)N2C1,i
CCOc1cccc(CN2CCN(Cc3cccs3)C(CCO)C2)c1O (centres undefined),i
Cc1cc(NC(c2cccc([N+](=O)[O-])c2)c2ccc3cccnc3c2O)no1 (centres undefined),33%*
COc1cc(/C=C(\C#N)c2nc(-c3ccc(Br)cc3)cs2)ccc1O,33%*
CC(C)(C)c1ccccc1Oc1ccccc1N,i
O=C(Nc1ccc2c(c1)OCO2)c1cc(-c2ccco2)on1,i
Cc1c(C(=O)NC2CC2)oc2ccc(S(=O)(=O)N3CC(C)CC(C)C3)cc12 (centres undefined),i
CC(C)c1ccc(N(C(=O)Cc2ccc(F)cc2)C2C=CS(=O)(=O)C2)cc1 (centres undefined),i
COc1ccc2cc3cc(C(=O)NC4CC4)sc3nc2c1,i
O=C1CC(c2cccs2)CC2=C1C(c1cc3c(cc1Cl)OCO3)Nc1ccccc1N2 (centres undefined),i
CCOC(=O)C1(Cc2ccccc2C(F)(F)F)CCN(C(=O)C2=CCCC2)CC1,i
COc1ccc(CNC(=O)c2cc3cc4ccc(OC)cc4nc3o2)cc1,i
Cc1ccc(CN2C[C@H](O)C[C@H]2c2nc(-c3cccc([N+](=O)[O-])c3)no2)cc1,i
SMILES,ST2 inh
Cn1c(=O)c2c(ncn2CC(=O)Nc2ccc(Br)cn2)n(C)c1=O,i
COc1ccc(N2CCN(S(=O)(=O)c3ccc(OC)cc3)CC2)cc1,i
CSc1nc2nc3c(cc2c(=O)n1-c1ccccc1C)COC(C)(C)C3,i
COc1ccccc1N=Cc1c(O)ccc2oc3c(c12)CCCC3,31%*
COc1ccc(CCn2cnc3sc4c(c3c2=N)CCCC4)cc1OC,i
O=C(O)c1ccc(CN2Cc3[nH]cnc3C[C@H]2c2nc(-c3cccc([N+](=O)[O-])c3)no2)cc1,i
CC(=O)c1ccccc1-c1ccc2ccccc2n1,i
Cc1ccc(C(=O)O)cc1N1C(=O)c2ccc(-c3nc4ccccc4c(=O)o3)cc2C1=O,i
O=C(Nc1ccc(I)c(C(=O)O)c1)c1ccc(F)cc1,i

# Screens (PubChem)
